# Data taken from PubChem BioAssay AID1159580 (chemical genetic matrix, 2015).
# Screen size: about 5,500 compounds; about 2,000 (36%) were called active. Inconclusive results (about 18%) are left out. Some of the results follow. Unmarked numbers belong to inactive results. Cut-off read from the data, not from the text of the source: active = normalized growth mostly below about 0.91 (no sharp cut-off); inconclusive = no clear call, values can overlap the other calls; inactive = mostly above about 0.92.
# Assay: chemical genetic growth profiling, strain panel (AID 1159580);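 note: tested at 20 µM; growth read once vehicle control cultures reached saturation at 30 °C; 1 = growth at the plate median or of vehicle wells; lower values mean less growth of the strain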
# Details: S. cerevisiae deletion strains, growth OD
# [1] = locus YAL040C, strain CLN3, hits give low values
# [2] = locus YCL061C, strain MRC1 (second series), hits give low values
# [3] = locus YDR150W, strain NUM1, hits give low values
# [4] = locus YDR363W, strain ESC2, hits give low values
# [5] = locus YER002W, strain NOP16, hits give low values
# [6] = locus YNL175C, strain NOP13, hits give low values
# [7] = locus YNL197C, strain WHI3, hits give low values
# [8] = locus YNL224C, strain SQS1, hits give low values
# [9] = locus YOR083W, strain WHI5 (second series), hits give low values
structure (smiles),measurement,setting,value
S=c1[nH]nc(Nc2ccc(I)cc2)s1,normalized growth,"locus YAR019C, strain CDC15, hits give low values",0.839 (active)
same,normalized growth,"locus YBL105C, strain PKC1, hits give low values",0.874 (active)
same,normalized growth,"locus YBR135W, strain CKS1, hits give low values",0.881 (active)
same,normalized growth,"locus YBR136W, strain MEC1, hits give low values",0.871 (active)
same,normalized growth,"locus YBR160W, strain CDC28, hits give low values",0.885 (active)
same,normalized growth,"locus YDL017W, strain CDC7, hits give low values",0.873 (active)
same,normalized growth,"locus YDL028C, strain MPS1, hits give low values",0.873 (active)
same,normalized growth,"locus YDL101C, strain DUN1, hits give low values",0.917
same,normalized growth,"locus YDL108W, strain KIN28, hits give low values",0.868 (active)
same,normalized growth,"locus YDL132W, strain cdc53, hits give low values",0.904
same,normalized growth,"locus YDL214C, strain PRR2, hits give low values",0.722
same,normalized growth,"locus YDR052C, strain DBF4, hits give low values",0.874 (active)
same,normalized growth,"locus YDR054C, strain cdc34, hits give low values",0.912
same,normalized growth,"locus YDR226W, strain ADK1, hits give low values",0.878 (active)
same,normalized growth,"locus YDR477W, strain SNF1, hits give low values",0.644 (active)
same,normalized growth,"locus YER123W, strain YCK3, hits give low values",0.504 (active)
same,normalized growth,"locus YER133W, strain GLC7, hits give low values",0.607 (active)
same,normalized growth,"locus YFL009W, strain cdc4, hits give low values",0.845 (active)
same,normalized growth,"locus YFL029C, strain CAK1, hits give low values",0.814 (active)
same,normalized growth,"locus YFR003C, strain YPI1, hits give low values",0.869 (active)
same,normalized growth,"locus YFR019W, strain FAB1, hits give low values",0.813
same,normalized growth,"locus YFR028C, strain CDC14, hits give low values",0.871 (active)
same,normalized growth,"locus YGR040W, strain KSS1, hits give low values",0.658 (active)
same,normalized growth,"locus YGR052W, strain FMP48, hits give low values",0.744
same,normalized growth,"locus YGR092W, strain DBF2, hits give low values",0.326 (active)
same,normalized growth,"locus YHR030C, strain SLT2, hits give low values",0.279 (active)
same,normalized growth,"locus YHR079C, strain IRE1, hits give low values",0.362 (active)
same,normalized growth,"locus YHR082C, strain KSP1, hits give low values",0.653
same,normalized growth,"locus YHR205W, strain SCH9, hits give low values",0.821
same,normalized growth,"locus YIL147C, strain SLN1, hits give low values",0.866 (active)
same,normalized growth,"locus YJL095W, strain BCK1, hits give low values",0.396 (active)
same,normalized growth,"locus YJL128C, strain PBS2, hits give low values",0.882
same,normalized growth,"locus YJL157C, strain FAR1, hits give low values",0.699 (active)
same,normalized growth,"locus YJR016C, strain ILV3, hits give low values",0.85 (active)
same,normalized growth,"locus YJR066W, strain TOR1 (second series), hits give low values",0.14 (active)
same,normalized growth,"locus YJR066W, strain TOR1, hits give low values",0.462 (active)
same,normalized growth,"locus YKL048C, strain ELM1, hits give low values",0.857
same,normalized growth,"locus YKL067W, strain YNK1, hits give low values",0.746
same,normalized growth,"locus YKL101W, strain HSL1, hits give low values",0.77
same,normalized growth,"locus YKL193C, strain SDS22, hits give low values",0.849 (active)
same,normalized growth,"locus YKL203C, strain TOR2, hits give low values",0.648 (active)
same,normalized growth,"locus YLR113W, strain HOG1, hits give low values",0.51 (active)
same,normalized growth,"locus YLR133W, strain CKI1, hits give low values",0.745
same,normalized growth,"locus YLR403W, strain SFP1, hits give low values",0.566 (active)
same,normalized growth,"locus YML070W, strain DAK1, hits give low values",0.676 (active)
same,normalized growth,"locus YMR001C, strain CDC5, hits give low values",0.85 (active)
same,normalized growth,"locus YMR205C, strain PFK2 (second series), hits give low values",0.743 (active)
same,normalized growth,"locus YMR277W, strain FCP1, hits give low values",0.863 (active)
same,normalized growth,"locus YNL006W, strain LST8, hits give low values",0.87 (active)
same,normalized growth,"locus YNL020C, strain ARK1, hits give low values",0.71 (active)
same,normalized growth,"locus YNL161W, strain CBK1, hits give low values",0.87 (active)
same,normalized growth,"locus YNL183C, strain NPR1, hits give low values",0.516 (active)
same,normalized growth,"locus YNL207W, strain RIO2, hits give low values",0.818 (active)
same,normalized growth,"locus YNL222W, strain SSU72, hits give low values",0.864 (active)
same,normalized growth,"locus YNL307C, strain MCK1 (second series), hits give low values",0.701
same,normalized growth,"locus YOL078W, strain AVO1, hits give low values",0.847 (active)
same,normalized growth,"locus YOL136C, strain PFK27, hits give low values",0.651 (active)
same,normalized growth,"locus YOR061W, strain CKA2, hits give low values",0.755
same,normalized growth,"locus YOR119C, strain RIO1, hits give low values",0.61 (active)
same,normalized growth,"locus YOR231W, strain MKK1, hits give low values",0.447 (active)
same,normalized growth,"locus YOR329C, strain SCD5, hits give low values",0.847 (active)
same,normalized growth,"locus YPL031C, strain PHO85, hits give low values",0.495 (active)
same,normalized growth,"locus YPL153C, strain RAD53, hits give low values",0.512 (active)
same,normalized growth,"locus YPL204W, strain HRR25, hits give low values",0.486 (active)
same,normalized growth,"locus YPL209C, strain IPL1, hits give low values",0.85 (active)
same,normalized growth,"locus YPL256C, strain CLN2, hits give low values",0.438 (active)
same,normalized growth,"locus YPR025C, strain CCL1, hits give low values",0.863 (active)
same,normalized growth,"locus YPR106W, strain ISR1, hits give low values",0.894
same,normalized growth,"locus YPR111W, strain DBF20, hits give low values",0.911
same,normalized growth,"strain NNK1, hits give low values",0.893
same,normalized growth,"strain TSCII, hits give low values",0.838 (active)
Oc1cc2c(cc1O)CN(C(=S)NCCc1ccc(Cl)cc1)CCC2,normalized growth,"locus YAL013W, strain DEP1, hits give low values",0.609 (active)
same,normalized growth,[1],1.09
same,normalized growth,[2],0.683 (active)
same,normalized growth,[3],0.656 (active)
same,normalized growth,[4],0.879
same,normalized growth,[5],1
same,normalized growth,"locus YGR078C, strain PAC10, hits give low values",0.995
same,normalized growth,"locus YGR229C, strain SMI1, hits give low values",0.128 (active)
same,normalized growth,"locus YJR075W, strain HOC1, hits give low values",0.718 (active)
same,normalized growth,"locus YMR263W, strain SAP30, hits give low values",0.994
same,normalized growth,"locus YNL128W, strain TEP1, hits give low values",0.975
same,normalized growth,[6],1
same,normalized growth,[7],0.98
same,normalized growth,[8],0.997
same,normalized growth,"locus YNL322C, strain KRE1, hits give low values",0.992
same,normalized growth,[9],0.897
O=C(O)C1CCNCC1,normalized growth,[1],1
same,normalized growth,[2],0.998
same,normalized growth,[3],1
same,normalized growth,[4],0.964
same,normalized growth,[5],0.995
same,normalized growth,"locus YNL153C, strain GIM3, hits give low values",1.01
same,normalized growth,[6],0.992
same,normalized growth,[7],0.992
same,normalized growth,[8],0.997
same,normalized growth,[9],1.01
same,normalized growth,"locus YPL055C, strain LGE1, hits give low values",1.01
